The list is not random: actives were taken first. Their share in the collection is about 6.7%.
MCF10A rerep: DNA re-replication induction in MCF 10a cells. MCF 10A DNA re-replication, Hoechst nuclear intensity, 48 h. Potency, µM (highest dose often 46.1 µM), inactives show at the highest dose activity, positive = re-replication, most hits filed as activators. 2.9% of 350,000 active. AID 624296; also: % of control where 0% means no effect; nearly all actives have a fitted effect of over 50% in size
SW480 rerep: DNA re-replication induction in SW480 cells. Potency, µM (highest dose often 46.1 µM), for the others: top-dose re-replication activation, actives largely listed as activators. SW480 DNA re-replication, Hoechst DNA content imaging, 48 h. 1.8% of 340,000 active. AID 624297; also: % of control where 0% means no effect; nearly all actives have a fitted effect of over 55% in size
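SW480 cells exposed to compounds for 48 hr at 37 C, 5% CO2, then Hoechst-stained 40 min. Nuclear DNA content imaged by fluorescence scanning (405 nm excitation, 500-530 nm emission); re-replication scored as increased high-intensity nuclei.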
PINK1 expr mod: changes PINK1 expression | PINK1 immunofluorescence, high-content cytometry, 24 h | Potency, µM (doses to about 76.6 µM), for the others: at the highest dose activation (PINK1 increase), hits mostly activators | 0.2% of 410,000 active | AID 624263; active = well fitted activation curve with a large enough effect; inconclusive = small, poorly fitted or top-dose-only effect; cell line not stated here; also: % of control where 0% means no effect; nearly all actives have a fitted effect of over 65% in size
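Readout is PINK1 immunofluorescence, quantified alongside mitochondrial, cell and nuclear markers by laser-scanning microplate cytometry. Cells from a stable line were exposed to compound titrations (5 concentrations) for 24 hours, with CCCP controls.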
KB-3-1 cytotox: kills parental KB-3-1 adenocarcinoma cells; KB-3-1 viability, CellTiter-Glo ATP luminescence, 72 h; Potency, µM (titrated, usually from 46.1 µM), actives largely listed as cytotoxic; 1.4% of 400,000 active; also: % is scaled to controls: 0 for no effect and ±100 for the full control effect; nearly all actives have a fitted effect of over 60% in size
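Cytotoxicity measured as CellTiter-Glo luminescence after 72 h at 37 C. Compound titrations were pinned onto drug-naive KB-3-1 parental adenocarcinoma cells grown in DMEM with 10% FBS, and normalized data fitted to concentration-response curves.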
KB-V1 MDR tox: kills drug-selected multidrug resistant KB-V1 cells | KB-V1 MDR cells viability, CellTiter-Glo, 72 h | Potency, µM (titrated, usually from 46.1 µM), usual class: cytotoxic | 3.4% of 400,000 active; also: % is scaled to controls: 0 for no effect and ±100 for the full control effect; nearly all actives have a fitted effect of over 60% in size
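KB-V1 MDR subline cells in DMEM (phenol-red free, 10% FBS) exposed to compounds in qHTS concentration series for 72 h at 37 degrees C. Viability read by CellTiter-Glo luminescence; concentration-effect curves fitted after normalization and correction.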
Starred values were filed as active, the others as inactive; i = inactive; u = inconclusive; x = no result given; [ ] = dose if it differs, or a comment. Unless noted, calls follow the shape of the dose curve; as a rule, active = well fitted curve in the direction sought with a large enough effect; inconclusive = small, poorly fitted or top-dose-only effect, or another doubt; inactive = no such curve, though single readings can be large; an effect the other way counts as inactive or inconclusive. Potency is read from the fitted curve at half-maximal effect.

SMILES	MCF10A rerep	SW480 rerep	PINK1 expr mod	KB-3-1 cytotox	KB-V1 MDR tox
COc1cccc(C2C(C(=O)c3cc4ccccc4o3)=C(O)C(=O)N2c2cc(C)on2)c1 (configuration not stated)	18µM*	-11%	0%	i	i
Cc1cc(-n2c(C)cc(C(=O)COc3cccnc3[N+](=O)[O-])c2C)no1	7.3µM*	8.2µM*	9%	u	16µM*
Cc1ccc(S(=O)(=O)Nc2ccc(-c3csc(-c4ccccc4)n3)cc2)cc1	12µM*	u	u	i	u
O=Cc1s/c(=N\S(=O)(=O)c2ccccc2)n(CCCCl)c1Cl	u	8.2µM*	-1%	u	i
COC(=O)N1CCC2(CCN(Cc3cc(C(F)(F)F)cc(C(F)(F)F)c3)CC2)CC1	x	x	3%	x	x
O=S(=O)(c1ccccc1)N1CCN(c2ccnc3cc(Cl)ccc23)CC1	10%	2%	0%	i	u
COc1ccc(S(=O)(=O)N(C)CC(=O)Nc2ccccc2C(F)(F)F)cc1Cl	-10%	-1%	5%[38.3 µM]	i	15µM*
COc1ccc(CNC(=O)c2cc3cc4ccc(C)cc4nc3o2)cc1	x	x	0%	i	i
COc1ccc(-c2nc3sc(CCNC(=O)c4cc(OC)c(OC)c(OC)c4)c(C)n3n2)cc1	x	x	0%	i	i
Cc1nn(CC(=O)Nc2ccc(Cl)c(S(=O)(=O)N(C)C)c2)c(C)c1[N+](=O)[O-]	u	2%	5%	i	21µM*
CCN(CC)S(=O)(=O)c1ccc(NC(=O)CCc2c(C)nc3cc(-c4ccc(Cl)cc4)nn3c2C)cc1	x	x	9%	x	x
COc1ccc(S(=O)(=O)N(Cc2ccccc2)c2ccccc2C(=O)N2CCOCC2)cc1	u	u	2%	u	13µM*
COc1cccc(C2c3c(oc4ccc(Cl)cc4c3=O)C(=O)N2c2cc(C)on2)c1OC (configuration not stated)	-5%	-12%	13µM*	i	i
COc1cccc(CNC(=O)c2ccccc2NC(=O)C2=C(C)OCCS2)c1OC	4%	-27%	4%	i	i
CCOc1ccccc1CNC(=O)c1cc2c(=O)n(Cc3ccco3)ccc2nc1C	x	x	2%	x	x
C=CCN(CC=C)C(=O)C1CCN(S(=O)(=O)c2ccc(N3CCCC3=O)cc2)CC1	u	6%	1%	i	i
CCOc1ccc(Br)cc1S(=O)(=O)NC1CCCC1	11%	-4%	0%	i	16µM*
c1csc(-c2nnc(NC3CCCCC3)c3ccccc23)c1	u	-2%	32µM*	i	u
Cc1nn(C)cc1CNc1nc(C)c(-c2ccn(CC3COc4ccccc4O3)n2)s1 (configuration not stated)	x	x	-1%	x	x
CN(CC(=O)NCc1ccco1)C(=O)C1CC(=O)N(c2ccc3c(c2)OCCO3)C1 (configuration not stated)	1%	-1%	0%	i	i
Cc1oc(-c2ccccc2NC(=O)C2CCC2)nc1CNC(=O)c1ccc(C#CC(C)(C)O)cc1	x	x	3%	x	x
O=C(NCC1COc2ccccc2O1)c1cccc(S(=O)(=O)N2CCCCC2)c1 (configuration not stated)	3%	3%	0%	u	i
CCN(CC)c1cc(C)c2cc(NC(=O)c3ccc(Br)o3)ccc2n1	9.2µM*	u	-2%	u	u
O=C(CCCCn1ccc(=O)[nH]c1=O)Nc1ccc(O)c(C(=O)O)c1	-1%	1%	-3%	i	i
CC1(C)Cc2cccc(OCC(=O)NCCc3ccc(S(N)(=O)=O)cc3)c2O1	-4%	-6%	-1%	i	26µM*

High-throughput results deposited in PubChem by National Center for Advancing Translational Sciences (NCATS).
